D2 PAM-1 – Beta-Arrestin HTS for Positive Allosteric Modulators of the Human D2 Dopamine Receptor: Potentiators | D(2) dopamine receptor (Homo sapiens), P14416 | DiscoveRx D2 beta-arrestin cells, luminescence, 90 min; 100% = 57 uM dopamine signal | potentiation, % (concentration not given with the values) | hit rate 0.23% among 360,000 | AID 624464, 2012; in the data active = potentiation above about 50%; inconclusive = mostly about 30% to 49%
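D2 cells co-treated with compound plus 50 nM dopamine (EC20) for 90 min at 37 deg C to detect potentiation. Beta-arrestin recruitment was read as enzyme-fragment luminescence after 1 h at ambient temperature. Full response was set by 57 uM dopamine.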
D2 ag-1 – Beta-Arrestin HTS for Positive Allosteric Modulators of the Human D2 Dopamine Receptor: Agonists. D(2) dopamine receptor (Homo sapiens), P14416. DiscoveRx PathHunter D2 beta-arrestin, luminescence, 90 min; 100% = 57 uM dopamine signal. activation, % (concentration not given with the values). hit rate 0.084% among 360,000; in the data active = activation above about 40%; inconclusive = between about 15% and that limit
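Agonist mode: compounds alone added to overnight-plated D2 PathHunter cells for 90 min at 37 C, with 57 uM final dopamine (EC100) defining full response. Beta-arrestin recruitment detected by chemiluminescent reagent, read after 1 h at ambient temperature.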
D2 ag-2 – HTS Assay for Allosteric Agonists of the Human D2 Dopamine Receptor: Primary Screen for Agonists | D(2) dopamine receptor (Homo sapiens), P14416 | AID 485358, 2010 | HEK293 T-REx D2 cells, calcium flux agonist mode | hit rate 0.53% among 340,000 | activation, % at 2 µM;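 active = activation over 3 SD above normal in the single-dose calcium agonist read, cut at about 30% in these data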
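Agonism scored from kinetic calcium signal (1 read/sec, 180 s) following compound pin transfer, after a 10 s baseline. Cells: HEK293 Trex line expressing inducible D2 receptor coupled to calcium, dye-loaded after overnight culture at 30 C.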
D2 antagonist – HTS Assay for Allosteric Antagonists of the Human D2 Dopamine Receptor: Primary Screen for Antagonists. inhibition, % at 10 µM. AID 485344, 2010. D(2) dopamine receptor (Homo sapiens), P14416. hit rate 2% among 340,000. HEK293 TREx D2 cells, calcium flux, dopamine EC80; in the data active = inhibition above about 30%; inactive = below that, where a call was filed
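HEK293 T-REx D2 cells, tet-induced, calcium dye no-wash. Cpd pintool add, 180 s kinetic, then EC80 DA, 180 s kinetic. Ca flux read.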
Anesthetic bind – qHTS Assay for Identification of Novel General Anesthetics. Ferritin light chain (Equus caballus), P02791. apoferritin/1-aminoanthracene competitive binding, fluorescence. Potency, µM (doses to about 77.5 µM), hits mostly inhibitors. hit rate 0.074% among 350,000. AID 485281, 2010; active = well fitted inhibition curve with a large enough effect; inconclusive = small, poorly fitted or top-dose-only effect; inactive = no such curve, though single readings can be large or run the other way; also: nearly all actives have a fitted effect of over 20% in size
Target sequence (P02791 2-175 limits assumed): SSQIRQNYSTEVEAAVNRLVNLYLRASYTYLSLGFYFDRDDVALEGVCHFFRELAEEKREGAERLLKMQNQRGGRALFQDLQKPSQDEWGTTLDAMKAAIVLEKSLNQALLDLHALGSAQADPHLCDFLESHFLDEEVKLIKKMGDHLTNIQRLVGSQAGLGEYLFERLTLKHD
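Horse-spleen apoferritin (10 uM) was mixed with 50% saturated 1-aminoanthracene in PBS, exposed to compounds for 10 min at room temperature, and read for fluorescence (ex 380 nm, em 535 nm). Competitive displacement was fitted with a four-parameter Hill equation.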
D2 PAM-2 – HTS Assay for Positive Allosteric Modulators of the Human D2 Dopamine Receptor: Primary Screen for Potentiators; D(2) dopamine receptor (Homo sapiens), P14416; HEK293 T-REx D2, calcium flux, EC20 dopamine potentiation; potentiation, % at 10 µM; hit rate 0.34% among 340,000; AID 485347, 2010;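 active = potentiation over 3 SD above the plate norm, cut at about 30% in these data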
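Primary screen. Calcium kinetics in induced HEK293 T-REx D2 cells: compound pre-addition 180 s, EC20 dopamine, 180 s more.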
A number is an active result. Only some compounds are listed: those with a hit (about 2.5% of all), similar ones and a draw of the others.

Screening Cc1cc2nc(NC(=O)C3(C)CCN3C(=O)C(C)C)[nH]c2cc1C (configuration not stated) returned D2 PAM-1 inactive and D2 ag-1 inactive.
`COc1ccc(CCNC(=O)Cn2nc(C)n3nc(-c4ccccc4)cc3c2=O)cc1OC` gave D2 PAM-1 inactive, D2 ag-1 inactive, D2 ag-2 inactive, D2 antagonist inactive, Anesthetic bind inactive and D2 PAM-2 inactive.
`CCOC(=O)c1c(-c2ccc(OC)cc2)oc2ccc(OCC(N)=O)cc12` gave D2 PAM-1 inactive, D2 ag-1 inconclusive, D2 ag-2 inactive, D2 antagonist inactive, Anesthetic bind inactive and D2 PAM-2 inactive.
CCc1cc2cc3c(cc2nc1SCC(=O)Nc1cc(C)on1)OCO3 was read as D2 PAM-1 inactive, D2 ag-1 inactive, D2 ag-2 inactive, D2 antagonist 32, Anesthetic bind inactive and D2 PAM-2 inactive.
For COCC1CCN(C(=O)c2ccc3oc(CCCc4ccccc4)nc3c2)C1 (configuration not stated) the results were D2 PAM-1 inactive, D2 ag-1 inactive, D2 ag-2 inactive, D2 antagonist inactive, Anesthetic bind inactive and D2 PAM-2 44.
`O=c1c2ccccc2nnn1CSc1ccc2c(c1)OCCO2` gave D2 PAM-1 inactive, D2 ag-1 inactive, D2 ag-2 inactive, D2 antagonist inactive, Anesthetic bind inconclusive and D2 PAM-2 43.
Screening O=C(Nc1nc2ccccc2n1CCN1CCCCC1)C1CCCCC1 returned D2 PAM-1 inactive, D2 ag-1 inactive, D2 ag-2 inactive, D2 antagonist 42, Anesthetic bind inactive and D2 PAM-2 inactive.
For Cn1c(=O)[nH]c(=O)c2c1nc(N1CCOCC1)n2CCSc1nnnn1-c1ccccc1 the results were D2 PAM-1 inactive, D2 ag-1 inactive, D2 ag-2 inactive, D2 antagonist 36.6, Anesthetic bind inactive and D2 PAM-2 inactive.
Nc1ccc(Br)c[n+]1Cc1cccc2cccnc12 was read as D2 PAM-1 inactive, D2 ag-1 inactive, D2 ag-2 inactive, D2 antagonist inactive, Anesthetic bind inactive and D2 PAM-2 inactive.
Screening CCCCCc1cc(=O)oc2c(C(CCN3CCN(c4ccccc4)CC3)c3ccc4c(c3)OCO4)c(OC)cc(OC)c12 (configuration not stated) returned D2 PAM-1 inactive, D2 ag-1 inactive, D2 ag-2 inactive, D2 antagonist 50, Anesthetic bind inactive and D2 PAM-2 inactive.
`COc1cc(OC)cc(C(=O)Nc2ccc(-n3cnnn3)c(C)c2)c1` gave D2 PAM-1 inactive, D2 ag-1 inactive, D2 ag-2 inactive, D2 antagonist 38, Anesthetic bind inactive and D2 PAM-2 inactive.
Screening Cc1ccc2occ(-c3nn[nH]n3)c(=O)c2c1 returned D2 PAM-1 inactive, D2 ag-1 inactive, D2 ag-2 inactive, D2 antagonist inactive, Anesthetic bind inactive and D2 PAM-2 inactive.
Screening O=C(CSc1ncccn1)NC(=O)c1ccccc1 returned D2 PAM-1 inactive, D2 ag-1 inactive, D2 ag-2 inactive, D2 antagonist inactive, Anesthetic bind inactive and D2 PAM-2 34.0.
COC(=O)c1ccc(OC(=O)CS(=O)c2ccccc2[N+](=O)[O-])cc1 (configuration not stated) was read as D2 PAM-1 inactive, D2 ag-1 inactive, D2 ag-2 inactive, D2 antagonist inactive, Anesthetic bind inactive and D2 PAM-2 inactive.
Screening CCn1c(C)c(C(=O)c2ccccc2)c(C#N)c1C(=O)O returned D2 PAM-1 inactive, D2 ag-1 inactive, D2 ag-2 inactive, D2 antagonist 33, Anesthetic bind inactive and D2 PAM-2 inactive.

Bioassay records (PubChem)
